Targets with a hit are over-represented here; the source holds about 7,900 in all. About 0.6% of all pairs of compound and target were hits.
Compound: C[C@H](C1=CC=C(C=C1)C(=O)NC2=C3C=CNC3=NC=C2)N
Assay: log2 fold change, soluble protein after heating vs DMSO (PISA); higher = thermal stabilisation; K562 cells, 10 uM, 30 min; active = over 0.2 and 3.5 SD of the protein, either way, in both replicates (recomputed)
Outline: (§1)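 Thermal stability values are relative to control samples and come from duplicates. They are expressed as log2 fold changes. For measurement, K562 cells (2×10^6 cells/mL) received 10 μM compound for 30 min, and aliquots were heated for 3 min over 48°C-58°C, pooled, and extracted at 4°C in PBS with 0.5% NP-40. Soluble protein, the supernatant after 21,000xg for 90 min, was quantified by TMTpro 16plex LC-MS/MS with equalised channel sums.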

UniProt O00291, sequence (O00291 whole entry, looked up): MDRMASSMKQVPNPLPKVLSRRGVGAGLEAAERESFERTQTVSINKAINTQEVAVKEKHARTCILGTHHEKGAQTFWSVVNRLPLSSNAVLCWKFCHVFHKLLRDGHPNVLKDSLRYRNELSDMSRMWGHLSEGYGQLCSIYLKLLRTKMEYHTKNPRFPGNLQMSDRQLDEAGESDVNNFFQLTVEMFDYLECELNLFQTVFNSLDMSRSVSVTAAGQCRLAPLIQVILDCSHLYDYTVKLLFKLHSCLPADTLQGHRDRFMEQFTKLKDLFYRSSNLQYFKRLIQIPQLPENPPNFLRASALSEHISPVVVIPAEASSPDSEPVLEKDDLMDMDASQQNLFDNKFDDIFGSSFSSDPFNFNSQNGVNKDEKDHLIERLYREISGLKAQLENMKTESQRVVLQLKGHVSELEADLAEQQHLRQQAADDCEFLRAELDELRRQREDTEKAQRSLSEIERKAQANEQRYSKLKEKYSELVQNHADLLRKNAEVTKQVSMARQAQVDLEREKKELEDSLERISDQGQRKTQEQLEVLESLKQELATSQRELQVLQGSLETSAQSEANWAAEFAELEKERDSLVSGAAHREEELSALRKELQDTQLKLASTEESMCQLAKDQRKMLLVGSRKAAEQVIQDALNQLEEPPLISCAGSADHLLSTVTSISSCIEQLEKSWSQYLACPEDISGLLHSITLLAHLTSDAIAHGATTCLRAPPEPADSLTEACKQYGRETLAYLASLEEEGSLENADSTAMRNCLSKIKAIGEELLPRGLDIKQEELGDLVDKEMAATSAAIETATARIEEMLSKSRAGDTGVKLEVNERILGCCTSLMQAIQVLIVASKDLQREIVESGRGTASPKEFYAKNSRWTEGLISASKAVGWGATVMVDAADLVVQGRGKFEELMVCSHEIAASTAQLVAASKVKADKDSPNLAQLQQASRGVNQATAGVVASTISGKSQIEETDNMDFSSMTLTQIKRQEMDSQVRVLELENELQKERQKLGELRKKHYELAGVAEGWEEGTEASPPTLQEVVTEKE
UniProt Q8IWJ2, sequence (Q8IWJ2 whole entry, looked up): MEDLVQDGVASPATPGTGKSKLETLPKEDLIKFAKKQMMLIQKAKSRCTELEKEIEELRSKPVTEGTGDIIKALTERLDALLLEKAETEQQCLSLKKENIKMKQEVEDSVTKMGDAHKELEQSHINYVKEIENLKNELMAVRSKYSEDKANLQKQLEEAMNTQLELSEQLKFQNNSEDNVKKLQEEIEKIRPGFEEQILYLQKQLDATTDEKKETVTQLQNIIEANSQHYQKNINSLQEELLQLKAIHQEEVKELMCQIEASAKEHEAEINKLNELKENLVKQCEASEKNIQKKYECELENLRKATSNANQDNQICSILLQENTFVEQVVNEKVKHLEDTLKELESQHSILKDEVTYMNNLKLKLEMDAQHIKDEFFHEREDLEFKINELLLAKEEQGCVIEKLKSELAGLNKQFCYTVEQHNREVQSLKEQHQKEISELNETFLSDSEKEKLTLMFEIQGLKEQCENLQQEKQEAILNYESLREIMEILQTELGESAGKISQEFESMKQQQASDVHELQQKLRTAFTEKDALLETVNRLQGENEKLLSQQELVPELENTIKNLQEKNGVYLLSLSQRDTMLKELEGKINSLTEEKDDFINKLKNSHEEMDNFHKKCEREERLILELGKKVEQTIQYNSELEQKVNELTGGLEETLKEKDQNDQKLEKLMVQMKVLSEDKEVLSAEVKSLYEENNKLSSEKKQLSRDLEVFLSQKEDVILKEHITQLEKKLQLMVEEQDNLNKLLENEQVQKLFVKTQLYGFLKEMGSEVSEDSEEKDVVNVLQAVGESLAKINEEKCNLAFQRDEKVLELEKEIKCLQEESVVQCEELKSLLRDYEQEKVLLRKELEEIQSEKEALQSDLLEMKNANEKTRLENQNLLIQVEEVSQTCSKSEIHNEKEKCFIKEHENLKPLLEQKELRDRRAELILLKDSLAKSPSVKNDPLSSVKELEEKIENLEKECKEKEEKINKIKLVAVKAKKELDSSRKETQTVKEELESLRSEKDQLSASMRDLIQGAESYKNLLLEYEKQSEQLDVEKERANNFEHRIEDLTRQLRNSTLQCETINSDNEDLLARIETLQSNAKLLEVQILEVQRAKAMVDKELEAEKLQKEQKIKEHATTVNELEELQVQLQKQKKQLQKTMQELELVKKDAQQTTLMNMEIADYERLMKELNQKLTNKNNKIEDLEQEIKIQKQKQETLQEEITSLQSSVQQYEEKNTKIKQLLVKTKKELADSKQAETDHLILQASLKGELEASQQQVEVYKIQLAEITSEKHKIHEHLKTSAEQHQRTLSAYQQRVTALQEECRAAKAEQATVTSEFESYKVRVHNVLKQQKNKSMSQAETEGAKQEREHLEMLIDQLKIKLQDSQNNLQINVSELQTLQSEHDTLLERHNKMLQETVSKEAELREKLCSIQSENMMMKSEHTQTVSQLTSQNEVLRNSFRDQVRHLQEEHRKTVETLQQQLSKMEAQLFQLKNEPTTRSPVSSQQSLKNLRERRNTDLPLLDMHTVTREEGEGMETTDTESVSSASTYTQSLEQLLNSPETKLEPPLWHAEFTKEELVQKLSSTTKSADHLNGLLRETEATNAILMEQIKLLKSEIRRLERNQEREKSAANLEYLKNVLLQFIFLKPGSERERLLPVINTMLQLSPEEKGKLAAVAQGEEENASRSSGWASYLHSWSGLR
UniProt O94925, sequence (O94925 whole entry, looked up): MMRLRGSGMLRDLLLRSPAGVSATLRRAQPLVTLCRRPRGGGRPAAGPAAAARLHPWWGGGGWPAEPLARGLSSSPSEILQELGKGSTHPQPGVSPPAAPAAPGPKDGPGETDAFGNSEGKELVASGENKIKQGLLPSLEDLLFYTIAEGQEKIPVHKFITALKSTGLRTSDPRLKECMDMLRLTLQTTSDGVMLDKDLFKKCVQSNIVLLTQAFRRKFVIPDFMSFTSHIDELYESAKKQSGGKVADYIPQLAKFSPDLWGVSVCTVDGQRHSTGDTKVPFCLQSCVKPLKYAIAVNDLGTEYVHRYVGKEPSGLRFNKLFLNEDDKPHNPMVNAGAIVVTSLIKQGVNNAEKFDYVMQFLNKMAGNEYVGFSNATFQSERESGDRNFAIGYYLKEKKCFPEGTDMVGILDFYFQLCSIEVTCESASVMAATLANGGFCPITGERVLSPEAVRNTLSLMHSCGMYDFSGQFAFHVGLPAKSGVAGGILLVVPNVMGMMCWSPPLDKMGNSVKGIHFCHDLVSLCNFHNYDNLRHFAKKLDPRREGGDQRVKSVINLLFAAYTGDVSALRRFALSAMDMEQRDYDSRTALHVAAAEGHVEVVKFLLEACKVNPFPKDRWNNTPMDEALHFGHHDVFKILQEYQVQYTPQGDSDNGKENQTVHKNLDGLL
UniProt P30519, sequence (P30519 whole entry, looked up): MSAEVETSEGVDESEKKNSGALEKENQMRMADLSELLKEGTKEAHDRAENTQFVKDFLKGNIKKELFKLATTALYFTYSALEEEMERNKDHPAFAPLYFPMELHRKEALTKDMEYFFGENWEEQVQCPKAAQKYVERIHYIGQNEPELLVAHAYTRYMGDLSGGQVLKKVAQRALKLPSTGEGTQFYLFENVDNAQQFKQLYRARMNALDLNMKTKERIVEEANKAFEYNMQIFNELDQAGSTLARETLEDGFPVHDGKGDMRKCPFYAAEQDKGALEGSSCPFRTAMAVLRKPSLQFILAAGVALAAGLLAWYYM
UniProt Q92522, sequence (Q92522 whole entry, looked up): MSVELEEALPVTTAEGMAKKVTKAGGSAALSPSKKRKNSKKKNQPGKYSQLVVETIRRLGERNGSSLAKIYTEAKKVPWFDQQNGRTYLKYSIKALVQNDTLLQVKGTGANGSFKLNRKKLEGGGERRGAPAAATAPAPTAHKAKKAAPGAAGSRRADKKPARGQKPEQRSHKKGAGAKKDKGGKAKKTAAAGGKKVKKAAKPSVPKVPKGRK
UniProt Q86VQ1, sequence (Q86VQ1 whole entry, looked up): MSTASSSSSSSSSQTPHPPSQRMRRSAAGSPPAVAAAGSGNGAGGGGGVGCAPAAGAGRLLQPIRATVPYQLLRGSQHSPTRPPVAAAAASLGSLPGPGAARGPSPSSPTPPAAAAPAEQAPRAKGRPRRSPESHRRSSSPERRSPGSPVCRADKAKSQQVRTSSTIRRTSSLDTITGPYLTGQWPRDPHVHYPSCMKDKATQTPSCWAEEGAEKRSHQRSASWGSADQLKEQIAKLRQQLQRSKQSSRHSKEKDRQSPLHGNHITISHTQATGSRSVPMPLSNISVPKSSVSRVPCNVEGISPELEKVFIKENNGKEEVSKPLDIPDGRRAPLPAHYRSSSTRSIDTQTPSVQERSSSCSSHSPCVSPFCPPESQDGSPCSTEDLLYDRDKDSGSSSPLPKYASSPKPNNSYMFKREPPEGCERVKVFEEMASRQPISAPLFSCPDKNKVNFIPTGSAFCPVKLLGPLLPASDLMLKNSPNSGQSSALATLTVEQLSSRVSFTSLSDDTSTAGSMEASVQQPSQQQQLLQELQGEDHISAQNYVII
UniProt P29083, sequence (P29083 whole entry, looked up): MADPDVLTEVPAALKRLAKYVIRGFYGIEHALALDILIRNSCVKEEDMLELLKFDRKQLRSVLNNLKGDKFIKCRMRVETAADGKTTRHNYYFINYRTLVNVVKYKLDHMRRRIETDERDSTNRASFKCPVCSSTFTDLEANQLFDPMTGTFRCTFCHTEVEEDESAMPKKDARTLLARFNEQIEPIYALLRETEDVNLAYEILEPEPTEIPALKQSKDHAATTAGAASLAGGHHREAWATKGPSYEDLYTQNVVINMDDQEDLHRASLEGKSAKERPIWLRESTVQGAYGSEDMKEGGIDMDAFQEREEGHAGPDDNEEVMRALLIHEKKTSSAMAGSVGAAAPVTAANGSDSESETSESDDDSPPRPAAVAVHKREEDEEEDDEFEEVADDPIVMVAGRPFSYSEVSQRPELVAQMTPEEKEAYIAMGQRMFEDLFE

log2 fold change, inactive:
FBXO3 (UniProt Q9UK99) 0.008
HMOX2 (UniProt P30519) 0.008
GLS isoform 3 (UniProt O94925) -0.007
H1FX (UniProt Q92522) 0.432
GBF1 (UniProt Q92538) 0.08
GTF2E1 (UniProt P29083) -0.088
GLCCI1 (UniProt Q86VQ1) 0.026
FNTA (UniProt P49354) -0.005
HIP1 (UniProt O00291) -0.002
HIST2H3A (UniProt Q71DI3) 0.399
GCC2 (UniProt Q8IWJ2) 0.246

Compound: C[C@H](Nc1ncnc2nc[nH]c12)c1cc2cccc(Cl)c2c(=O)n1-c1ccccc1 [duvelisib]
Assay: as above
Outline: as §1

log2 fold change, active:
GAB2 (UniProt Q9UQC2) -0.836
HTATIP2 isoform 3 (UniProt Q9BUP3) 0.294

log2 fold change, inactive:
GTF3C4 (UniProt Q9UKN8) 0.035
HEATR5B (UniProt Q9P2D3) -0.026
IDI1 isoform 2 (UniProt Q13907) 0.069
HP1BP3 (UniProt Q5SSJ5) -0.097
GSK3A (UniProt P49840) 0.044
GNAI3 (UniProt P08754) 0.002
GUSB (UniProt P08236) 0.066
GEMIN5 (UniProt Q8TEQ6) -0.006
FASTKD1 (UniProt Q53R41) 0.035
GNAS (UniProt Q5JWF2) 0.07
GOLGB1 isoform 2 (UniProt Q14789) 0.004
HEXB (UniProt P07686) 0.008
H2AFX (UniProt P16104) -0.128
GCDH (UniProt Q92947) 0.098
FIS1 (UniProt Q9Y3D6) -0.143
FKBP3 (UniProt Q00688) 0.016
FBXO7 (UniProt Q9Y3I1) 0.015
HIP1R (UniProt O75146) -0.045
IDH3A (UniProt P50213) 0.063
HMGB3 (UniProt O15347) 0.01
FBL (UniProt P22087) -0.084
FDPS (UniProt P14324) 0.059
FBXO3 (UniProt Q9UK99) -0.025
HMOX2 (UniProt P30519) 0.011
GLS isoform 3 (UniProt O94925) 0.077
H1FX (UniProt Q92522) -0.143
GBF1 (UniProt Q92538) -0.028
GTF2E1 (UniProt P29083) 0.035
GLCCI1 (UniProt Q86VQ1) 0.023
FNTA (UniProt P49354) 0.014
HIP1 (UniProt O00291) 0.085
HIST2H3A (UniProt Q71DI3) -0.359
GCC2 (UniProt Q8IWJ2) -0.007

Compound: Cc1cc(Nc2cc(CN3CCOCC3)c3nc(C)c(Cc4ccc(Cl)cc4F)n3n2)n[nH]1 [gandotinib]
Assay: as above
Outline: as §1

log2 fold change, inactive:
GTF3C4 (UniProt Q9UKN8) -0.05
HEATR5B (UniProt Q9P2D3) -0.039
IDI1 isoform 2 (UniProt Q13907) 0.014
HP1BP3 (UniProt Q5SSJ5) 0.039
GSK3A (UniProt P49840) 0.201
GNAI3 (UniProt P08754) 0.039
GUSB (UniProt P08236) 0.051
GEMIN5 (UniProt Q8TEQ6) -0.082
FASTKD1 (UniProt Q53R41) -0.284
GNAS (UniProt Q5JWF2) -0.034
GOLGB1 isoform 2 (UniProt Q14789) -0.031
HEXB (UniProt P07686) -0.013
H2AFX (UniProt P16104) 0.087
GCDH (UniProt Q92947) 0.076
FIS1 (UniProt Q9Y3D6) 0.032
FKBP3 (UniProt Q00688) -0.024
FBXO7 (UniProt Q9Y3I1) -0.194
HIP1R (UniProt O75146) -0.069
IDH3A (UniProt P50213) -0.037
HMGB3 (UniProt O15347) 0.01
FBL (UniProt P22087) 0.124
GAB2 (UniProt Q9UQC2) -0.071
FDPS (UniProt P14324) -0.091
HTATIP2 isoform 3 (UniProt Q9BUP3) 0.003
FBXO3 (UniProt Q9UK99) -0.112
HMOX2 (UniProt P30519) 0.017
GLS isoform 3 (UniProt O94925) -0.264
H1FX (UniProt Q92522) 0.13
GBF1 (UniProt Q92538) -0.197
GTF2E1 (UniProt P29083) -0.011
GLCCI1 (UniProt Q86VQ1) 0.079
FNTA (UniProt P49354) 0.057
HIP1 (UniProt O00291) 0.029
HIST2H3A (UniProt Q71DI3) -0.014
GCC2 (UniProt Q8IWJ2) 0.081

From the supplement of paper PMC10849652
